Source: PubChem (Broad Institute)
PfHsp40 rescue: rescue of PfHsp40-mediated yeast toxicity. growth rescue, % at 12.5 µM. S. cerevisiae expressing PfHsp40, growth rescue, ATP luminescence. AID 504582. actives 0.68% (n = 340,000); in the data active means growth rescue above about 28%, passing the limit was not always enough; inconclusive means no clear call, values can overlap the other calls;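 further: yeast W303a lacking pdr1 and pdr3 grown in galactose medium; growth measured after three days at 30 °C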
Mtb BioA inh: blocks M. tuberculosis BioA enzyme activity; purified M. tuberculosis BioA enzyme, plate reader; inhibition, % at 9.99 µM; actives 0.096% (n = 360,000); in the data active means inhibition above about 40%; inconclusive means no clear call, values can overlap the other calls
TcdB inh: blocks C. difficile toxin B glycohydrolase activity. P18177. TcdB glycohydrolase enzymatic assay, plate reader. inhibition, % at 9.99 µM. actives 0.24% (n = 350,000); in the data active means inhibition above about 10%
Target sequence (P18177 whole entry, looked up): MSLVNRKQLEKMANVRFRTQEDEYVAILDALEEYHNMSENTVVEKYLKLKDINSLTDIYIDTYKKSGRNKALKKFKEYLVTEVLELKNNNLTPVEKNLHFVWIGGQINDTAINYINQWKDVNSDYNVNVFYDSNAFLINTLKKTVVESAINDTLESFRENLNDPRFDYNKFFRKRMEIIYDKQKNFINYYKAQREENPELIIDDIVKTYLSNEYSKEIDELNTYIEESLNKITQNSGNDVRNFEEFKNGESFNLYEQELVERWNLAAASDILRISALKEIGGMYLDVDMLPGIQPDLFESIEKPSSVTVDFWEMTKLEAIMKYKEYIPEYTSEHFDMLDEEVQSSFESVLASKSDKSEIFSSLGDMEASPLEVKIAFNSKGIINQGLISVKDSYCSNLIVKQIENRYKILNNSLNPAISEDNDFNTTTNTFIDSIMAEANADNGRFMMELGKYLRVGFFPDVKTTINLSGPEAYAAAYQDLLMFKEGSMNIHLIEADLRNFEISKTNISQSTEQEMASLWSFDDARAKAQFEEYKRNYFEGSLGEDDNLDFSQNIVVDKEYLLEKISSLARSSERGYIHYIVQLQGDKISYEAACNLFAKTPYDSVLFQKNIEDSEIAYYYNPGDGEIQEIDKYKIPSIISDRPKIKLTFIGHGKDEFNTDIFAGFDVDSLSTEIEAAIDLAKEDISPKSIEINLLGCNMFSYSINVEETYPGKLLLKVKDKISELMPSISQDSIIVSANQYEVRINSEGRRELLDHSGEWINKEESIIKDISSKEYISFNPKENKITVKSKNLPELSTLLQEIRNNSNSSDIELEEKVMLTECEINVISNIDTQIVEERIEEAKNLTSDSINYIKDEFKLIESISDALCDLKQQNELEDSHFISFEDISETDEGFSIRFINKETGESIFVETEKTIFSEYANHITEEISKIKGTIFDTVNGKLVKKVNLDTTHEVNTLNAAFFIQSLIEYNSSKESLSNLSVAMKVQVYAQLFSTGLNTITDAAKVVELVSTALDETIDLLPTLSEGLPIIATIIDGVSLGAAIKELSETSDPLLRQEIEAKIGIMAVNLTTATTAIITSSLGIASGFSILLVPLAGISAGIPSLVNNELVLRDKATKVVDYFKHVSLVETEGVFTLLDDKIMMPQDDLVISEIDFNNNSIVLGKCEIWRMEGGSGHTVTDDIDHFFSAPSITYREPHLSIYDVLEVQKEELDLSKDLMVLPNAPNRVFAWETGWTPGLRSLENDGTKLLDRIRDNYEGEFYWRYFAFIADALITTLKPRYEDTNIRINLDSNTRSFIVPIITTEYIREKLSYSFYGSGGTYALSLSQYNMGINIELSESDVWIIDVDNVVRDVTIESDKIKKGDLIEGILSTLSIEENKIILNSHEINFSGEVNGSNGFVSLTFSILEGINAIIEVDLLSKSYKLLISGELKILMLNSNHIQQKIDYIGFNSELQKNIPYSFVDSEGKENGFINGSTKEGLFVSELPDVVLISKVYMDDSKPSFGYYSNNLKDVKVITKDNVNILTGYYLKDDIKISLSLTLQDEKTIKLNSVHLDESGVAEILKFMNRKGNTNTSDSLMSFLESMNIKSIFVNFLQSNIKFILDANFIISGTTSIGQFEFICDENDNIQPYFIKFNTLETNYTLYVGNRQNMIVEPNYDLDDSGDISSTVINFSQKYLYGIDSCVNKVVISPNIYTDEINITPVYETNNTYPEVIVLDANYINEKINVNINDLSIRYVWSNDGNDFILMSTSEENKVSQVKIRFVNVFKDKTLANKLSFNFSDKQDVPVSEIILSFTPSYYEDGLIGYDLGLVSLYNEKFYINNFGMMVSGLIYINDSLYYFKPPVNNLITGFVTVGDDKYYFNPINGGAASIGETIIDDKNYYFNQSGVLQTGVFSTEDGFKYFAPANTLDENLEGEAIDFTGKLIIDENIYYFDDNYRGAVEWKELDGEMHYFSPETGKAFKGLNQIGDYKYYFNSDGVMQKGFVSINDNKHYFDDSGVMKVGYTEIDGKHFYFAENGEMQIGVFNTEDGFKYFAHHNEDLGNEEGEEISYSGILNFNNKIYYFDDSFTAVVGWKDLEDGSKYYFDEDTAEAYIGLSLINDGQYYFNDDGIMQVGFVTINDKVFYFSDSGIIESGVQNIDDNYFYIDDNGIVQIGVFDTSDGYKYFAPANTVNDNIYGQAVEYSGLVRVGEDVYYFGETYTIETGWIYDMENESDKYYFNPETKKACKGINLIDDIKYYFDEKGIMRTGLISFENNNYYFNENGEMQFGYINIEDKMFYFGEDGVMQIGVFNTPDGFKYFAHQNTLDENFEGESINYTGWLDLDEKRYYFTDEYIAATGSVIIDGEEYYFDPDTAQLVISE
Yp Topo-I inh: inhibitors of Yersinia pestis topoisomerase I; Y. pestis Topo-I cleavage product accumulation, plate reader; activity, % at 10 µM; actives 0.064% (n = 360,000); AID 504884; in the data active means activity above about 50%, passing the limit was not always enough; inconclusive means no clear call, values can overlap the other calls
FadD28 binding: blocks FadD28 binding to the bisubstrate probe. actives 0.22% (n = 360,000). inhibition, % at 12.5 µM. fluorescence polarization; in the data active means inhibition above about 8.5%, passing the limit was not always enough; inconclusive means no clear call, values can overlap the other calls
PrP 5UTR inh: suppresses PrP 5' UTR mRNA reporter expression. cell-based PrP 5' UTR mRNA reporter, plate reader. inhibition, % (test concentration not listed). actives 0.35% (n = 340,000). AID 488862; in the data active means inhibition above about 52%
PrP UTR cherry: prion 5' UTR mRNA inhibition, cherry-pick retest. shares compounds with PrP 5UTR inh. cell-based prion protein 5' UTR reporter, plate reader. inhibition, % at 2.5 µM. actives 48% (n = 1,100). AID 504592; in the data active means inhibition above about 54%; inconclusive means no clear call, values can overlap the other calls
Large screens that a line does not name were inactive (follow-up assays come after a bar, where shown). Rows were chosen to be rich in hits. Some 1.2% of all compounds tested hit in one or more screens of this group.

c1ccc2c(c1)ncn2CCOCCOCCn1cnc2ccccc21	none (no result: TcdB inh)
CCCC(=O)N1CC2(CN(S(=O)(=O)CC)C2)c2c(n(C)c3cc(OC)ccc23)[C@@H]1CO	none (no result: PfHsp40 rescue, Mtb BioA inh, Yp Topo-I inh, FadD28 binding, PrP 5UTR inh)
C[C@H](CO)N1C[C@H](C)[C@H](CN(C)C(=O)c2ccc(F)cc2)Oc2ncc(Br)cc2C1=O	none (no result: PfHsp40 rescue, Yp Topo-I inh, FadD28 binding, PrP 5UTR inh)
O=C(Nc1ccc(COc2ccccc2)cc1)Oc1ccccc1N1CCOCC1	PrP 5UTR inh 59 (no result: Mtb BioA inh) | PrP UTR cherry inactive
CC(=O)O[C@H]1[C@H]2O[C@]23[C@@H]2CC[C@]4(O)C[C@@H](O)CC[C@]4(C)C2CC[C@]3(C)[C@H]1c1ccc(=O)oc1 (stereo not given in full)	PrP 5UTR inh 94 (no result: TcdB inh) | PrP UTR cherry 91
Cc1ccc(S(=O)(=O)N(C)C[C@@H]2OCCCC[C@@H](C)Oc3ccc(NC(=O)Nc4ccccc4)cc3C(=O)N([C@@H](C)CO)C[C@@H]2C)cc1	none (no result: PfHsp40 rescue, Yp Topo-I inh, FadD28 binding, PrP 5UTR inh)
O=C(c1ccc(NS(=O)(=O)c2ccc(F)cc2)cc1)N1CCN(c2ccccc2O)CC1	none
COc1ccccc1-c1nc(-c2ccccn2)no1	none
C[C@H](CO)N1C[C@H](C)[C@H](CN(C)C(=O)Nc2ccc3c(c2)OCO3)Oc2c(NS(=O)(=O)c3cccs3)cccc2C1=O	none (no result: PfHsp40 rescue, Yp Topo-I inh, FadD28 binding, PrP 5UTR inh)
O=C(N[C@@H]1CC[C@@H](CCNS(=O)(=O)Cc2ccccc2)O[C@H]1CO)c1cnccn1	none (no result: PfHsp40 rescue, Yp Topo-I inh, FadD28 binding, PrP 5UTR inh)
C/C=C/c1cnc2c(c1)C(=O)N([C@H](C)CO)C[C@@H](C)[C@@H](CN(C)C(=O)Nc1ccc(OC)cc1)O2	none (no result: PfHsp40 rescue, Yp Topo-I inh, FadD28 binding, PrP 5UTR inh)
COc1cc(C2c3cc4c(cc3CC3COC(=O)N32)OCO4)cc(OC)c1OC (stereo not given)	PrP 5UTR inh 58 (no result: Mtb BioA inh) | PrP UTR cherry 91
CC(OC(=O)C1=COCCO1)C(=O)NC1CCCCC1 (stereo not given)	none (no result: PfHsp40 rescue, PrP 5UTR inh)
CCOC(=O)c1c(C)[nH]c(C)c1C(=O)COC(=O)/C=C/c1ccc(OC)cc1	none
CCn1cc(C(=O)NC2CC(C)(C)Cc3c2cnn3-c2cccc(F)c2)cn1 (stereo not given)	none
COc1ccc(-c2nc(-c3ccccn3)no2)cc1	PrP 5UTR inh 91 (no result: Mtb BioA inh) | PrP UTR cherry 91
CCOC(=O)c1cnc2c(-c3ccccc3OC)c(C)nn2c1C	PrP 5UTR inh 76 (no result: Mtb BioA inh) | PrP UTR cherry inactive
CCCCCCCCCCCCCCCCCCNc1ccn(C2OC(COP(=O)(O)OCC3OC(n4cc(F)c(=O)[nH]c4=O)CC3O)C(O)C2O)c(=O)n1 (stereo not given)	PfHsp40 rescue 42, FadD28 binding 53, PrP 5UTR inh 63 (no result: Mtb BioA inh) | PrP UTR cherry inactive
Cc1cccc(-c2ccc([C@H]3[C@H](CO)N4CCCCN(Cc5cncnc5)C[C@@H]34)cc2)c1	none (no result: PfHsp40 rescue, Yp Topo-I inh, FadD28 binding, PrP 5UTR inh)
COc1ccccc1-[n+]1c(C)cc(/C=C2\Sc3ccccc3N2C)cc1C	PrP 5UTR inh 70 | PrP UTR cherry inactive
CCOC(=O)NC(=O)/C(C#N)=N/Nc1c(F)cccc1F	PrP 5UTR inh 61 (no result: Mtb BioA inh, TcdB inh) | PrP UTR cherry inactive
CC1=C2[C@@H](c3ccccc3)OB(O)C[C@@H]2[C@@H]2C(=O)N(Cc3ccccc3)C(=O)[C@@H]2C1	none (no result: PfHsp40 rescue, Mtb BioA inh, Yp Topo-I inh, FadD28 binding, PrP 5UTR inh)
CCOc1ccc(NC(=O)c2cc3c(C)nc4ccccc4c3o2)cc1	PrP 5UTR inh 62 | PrP UTR cherry inactive
Cn1cnc2nc[nH]c2c1=O	PrP 5UTR inh 55 | PrP UTR cherry inactive
Cc1nc(SCC(=O)Nc2nc3ccccc3s2)c(C#N)c(C)c1C	PrP 5UTR inh 93 (no result: Mtb BioA inh) | PrP UTR cherry 93
COc1ccc(OC)c(-c2nnc3n2N=C(c2ccc(OC)c(OC4CCCC4)c2)CS3)c1	PrP 5UTR inh 65 | PrP UTR cherry 86
Cc1ccccc1-c1nc(-c2ccccn2)no1	PrP 5UTR inh 70 (no result: Mtb BioA inh) | PrP UTR cherry inconclusive
Cc1ccc(SC(C)c2nc(-c3ccccc3)no2)cc1 (stereo not given)	PrP 5UTR inh 75 (no result: Mtb BioA inh, TcdB inh) | PrP UTR cherry inactive
CC(=O)CCC(=O)NCCc1ccccc1F	PrP 5UTR inh 85 | PrP UTR cherry inactive
O=C(Cc1ccccn1)NCC[C@@H]1CC[C@@H](NS(=O)(=O)c2ccc(F)cc2)[C@H](CO)O1	none (no result: PfHsp40 rescue, Yp Topo-I inh, FadD28 binding, PrP 5UTR inh)
Cc1nn(-c2ccccc2)c(C)c1/C=N/NC(=O)c1cc(C(C)(C)C)[nH]n1	none (no result: TcdB inh)
O=c1c2ccccc2sn1-c1ccc(Cl)cc1	none (no result: PfHsp40 rescue, PrP 5UTR inh)
CCN(CC)c1ccc2cc(-c3nc4ccccc4[nH]3)c(=O)oc2c1	PrP 5UTR inh 58 (no result: TcdB inh) | PrP UTR cherry 66
